Measured values reported in PubChem BioAssay AID720650 (Broad Institute, 2013).
A number with no mark means an inactive call. Calls of active or inactive are those of the source. The rule behind the calls is not given here.

Assay: C difficile toxins, biochemical counterscreen, UDPG substrate absence, confirmatory dose response (AID 720650)
Settings: series mostly up to 19.5 µM; activity change, negative = inhibition: at the top concentration

| Compound | activity change, negative = inhibition | AC50 |
| --- | --- | --- |
| Cc1ccnc(N2C(=O)c3ccccc3C2=O)c1 | 6.58% | – |
| C[C@H](CO)N1C[C@H](C)[C@H](CN(C)Cc2ccc(Oc3ccccc3)cc2)Oc2cc(-c3ccncc3)ccc2S1(=O)=O | -5.93% | – |
| COCC(=O)N1CC[C@@H]2[C@H]1c1cc(-c3cccc(OC)c3)ccc1N(C)[C@H]2CO | – | 8.89 µM (active) |
| CN1C=CC(=CC=C2C=CC(=O)C=C2)C=C1 | – | 7.43 µM (active) |
| O=C(NNc1ccc(-c2csnn2)cc1)c1ccccc1C(F)(F)F | – | 0.432 µM (active) |
| Cc1onc(-c2c(F)cccc2Cl)c1C(=O)Nc1nnc(C(F)(F)F)s1 | -11.9% | – |
| Cc1csc(N=Nc2ccc(N(C)C)cc2)[n+]1[O-] | – | > 39 µM |
| CC(=O)C[C@H]1c2ccccc2S(=O)(=O)N1C1CCCCC1 | 2.33% | – |
| NC(=O)NN=C1CC2CC1C1C=CCC21 (stereo not drawn) | -12.3% | – |
| CCn1c(SCC(=O)OC)nnc1-c1ccccc1 | -3.54% | – |
| Cc1cc(C)cc(N=C2NC(=O)CS2)c1 | -5.57% | – |
| Cc1ccc(NNC(=O)C2CCC2)cc1C | – | 0.386 µM (active) |
| Cc1ccccc1C(C(=O)NC1CCCCC1)N(C(=O)c1ccccn1)c1cccnc1 (stereo not drawn) | -0.409% | – |
| Oc1ccc(/C=N/Nc2ncnc3nc[nH]c23)cc1 | 18% | – |
| Cc1nn2cc(-c3cccc(Cl)c3)cnc2c1Br | -5.76% | – |
| Cc1ccc(C(=O)Nc2ccc(N3CCCCC3)cc2)cc1 | -8.38% | – |
| CN1CC(=O)N/C1=N\C(=O)Nc1ccc(O)cc1 | -1.9% | – |
| O=C(NC(=S)NNC(=O)c1ccccc1F)c1cccnc1 | 9.74% | – |
| CCOc1ccccc1/C=C/c1onc(C)c1S(=O)(=O)N1CCC(C(=O)N(CC)CC)CC1 | -11.7% | – |

| Compound | activity change, negative = inhibition | AC50 |
| --- | --- | --- |
| COc1ccc(NS(=O)(=O)c2cc(N=Nc3c(O)[nH]c(=O)[nH]c3=O)ccc2Cl)cc1 | -5.06% | – |
| CC(=O)Nc1ccc(NC(=O)CN2CCN(c3ccccn3)CC2)cc1 | -8.5% | – |
| COc1ccccc1-n1c(CCC(=O)O)ccc1-c1ccccc1 | -1.98% | – |
| COc1ccc(C2=NS(=O)(=O)N(C)C(C(=O)NCc3ccc4c(c3)OCO4)=C2)cc1OC | -0.875% | – |
| CNC(=O)C1CCN(S(=O)(=O)c2c(C)noc2/C=C/c2ccc(OC)cc2)CC1 | -12.1% | – |
| CC(=O)Nc1cc(-c2ccc(F)cc2)[nH]n1 | – | 2.6 µM (active) |
| CCN(CC)CCCCN1c2ccccc2Sc2ccccc21 | – | 7.03 µM (active) |
| CCCNC(=O)C1(C)CCCN(C(=O)c2ccccc2OC(F)(F)F)C1 (stereo not drawn) | -5.78% | – |
| COC(=O)c1ccc(C23CC4(C2)[C@H](CN(Cc2ccc(C(F)(F)F)cc2)[C@@H]4c2ccccc2)C3c2ccc(Cl)nc2)cc1 (stereo partly drawn) | -0.958% | – |
| Cn1cc(C(CO)Cc2ccccc2)c2ccccc21 (stereo not drawn) | – | > 39 µM |
| COc1cccc(C(=O)OCC(=O)Nc2cc(C)on2)c1OC | -16.1% | – |
| Cc1ccc2c(c1)/C(=C/c1ccccc1C)C(=O)N2 | -14.1% | – |
| CCc1[nH]c(=O)c(C#N)c2c1CCCC2 | -1.25% | – |
| COc1ccc(CNC(=O)C2=CC(c3ccc(C)cc3)=NS(=O)(=O)N2C)cc1 | -9.88% | – |
| NC(=O)c1ccc2c(=O)c(O)c(-c3cc(Cl)c(N)c(Cl)c3)[nH]c2c1 | -2.89% | – |
| Cc1ccc(NC(=O)C2OCCc3ccccc32)cc1C (stereo not drawn) | 1.44% | – |
| O=C(CNS(=O)(=O)c1ccc([N+](=O)[O-])cc1)N/N=C\c1ccc(O)cc1 | – | 13.2 µM (active) |
| C=CCNS(=O)(=O)c1nc(C)c(Cl)c(C)c1C#N | -3.36% | – |
| O=C(NC(=S)NCc1ccccc1)c1cccnc1 | -0.968% | – |
